# The campaign covered roughly 48,000 compounds. About 13,000 (27%) showed an effect of 50% or more. The list shows a part of the results.
# Tested on: Wolbachia pipientis
# Assay: Anti-Wolbachia Cell-Based Screen
# Format: functional
# Design: scale not given: in the data most compounds retested in dose-response had high values
# Settings: 5 µM
row,SMILES,Percent Effect [%]
1,COCCC(=O)N1CC[C@@H](N2CCN(C)CC2)[C@@H]1Cc1ccccc1,-8.117
2,CCOCCn1nc(C2CCNCC2)n(Cc2ccccc2)c1=O,-5.43
3,CCOCC1CN(CC2CCC2)Cc2nnn(CC3CC3)c21 (stereo not drawn),111.4
4,Nc1nc(CCCNC(=O)C2CCCN(Cc3ccco3)C2)cs1 (stereo not drawn),11.5
5,COCc1nnc(-c2cccc(C(=O)N(C(C)C)C3CCC3)c2)o1,24.51
6,O=c1[nH]cc(N2CCOCC2)c(=O)[nH]1,76.31
7,O=C1CCC2(CCNCC2)CN1CCCNc1cccnc1,-8.003
8,Cc1nnc(SCCC(=O)N(C)Cc2c(F)cccc2Cl)[nH]1,13.01
9,CCc1ccc(S(=O)(=O)N2Cc3c(CN(C)C)nn(C)c3C2)cc1.O=C(O)C(F)(F)F,97.57
10,CCc1ncc2c(n1)CN(Cc1nc(C)c(C)o1)CC2,-17.94
11,CCNc1ncc(C(=O)NCc2csc(-c3ncccn3)n2)cn1,-30.13
12,CC(C)NC(=O)[C@@H]1CC[C@@H]2[C@@H](CCN2Cc2cn(C)c3ccccc23)O1.O=C(O)C(F)(F)F,-4.98
13,Cc1cnn(C2CN(Cc3nc(-c4ccccc4C)no3)C2)c1,81.63
14,O=C(NC[C@]12COC[C@H]1CN(Cc1nccs1)C2)c1ccccc1.O=C(O)C(F)(F)F,17.76
15,CN(Cc1ccsc1)C(=O)c1nc(N2CCCCC2)ncc1Cl,3.668
16,O=S(=O)(Cc1nc(C2CC2)no1)c1ccccc1F,-2.004
17,Cc1ccsc1CN(CCN(C)C)Cc1ccccn1,2.739
18,CCCn1ccnc1CN1C[C@@H](CN2CCCN(C)CC2)[C@@H](CO)C1,7.413
19,COCCN1Cc2nccn2CC(COCc2csc(C)n2)C1.O=C(O)C(F)(F)F.O=C(O)C(F)(F)F (stereo not drawn),102.1
20,O=C(NCCCN1CCOCC1)c1ccnc(OCc2ccccc2)c1,13.78
21,Cc1csc(CNC(=O)NCC(O)c2ccccc2)n1 (stereo not drawn),14.77
22,CCOCC1CN(C(=O)c2ccco2)Cc2cnn(C)c21 (stereo not drawn),93.66

row,SMILES,Percent Effect [%]
1,C[C@H]1C(=O)NC[C@H]2CN(CCc3ccccc3)C[C@H]21.O=C(O)C(F)(F)F,113.2
2,O=C(O)C(F)(F)F.c1c2c(nn1CC1CC1)C(CNC1CCOCC1)OCC2 (stereo not drawn),5.412
3,COc1ccc(NC(=O)NCC(O)c2ccc(F)cc2F)c(OC)c1 (stereo not drawn),9.274
4,CC(C(=O)N1CCOCC1)n1cncn1 (stereo not drawn),74.2
5,CCOCCC(=O)NC(Cc1ccc(C)cc1)c1ccccn1 (stereo not drawn),30.55
6,COCC1CC2(CCN(Cc3nccn3C)CC2)CN1c1ncccn1.O=C(O)C(F)(F)F (stereo not drawn),-8.738
7,CC(C)Cc1cc(C(=O)NCC2CCCN(Cc3ccco3)C2)on1 (stereo not drawn),50.17
8,Cn1cnc(S(=O)(=O)N2CC3(CCN(CC4CC4)C3)C2)c1.O=C(O)C(F)(F)F.O=C(O)C(F)(F)F,100.1
9,N#Cc1cn[nH]c1NCc1cc(I)cc(I)c1O,96
10,CCOC(=O)N1CCC(OC)c2ccccc2N(CC(=O)NC)C(=O)C1 (stereo not drawn),117.4
11,CNC(=O)NCC1CCC2(CCN(C(=O)c3ccccc3)CC2)CO1 (stereo not drawn),108.3
12,COc1ccc(Oc2ncccc2NC(=O)N2CCOCC2C)cc1 (stereo not drawn),-2.613
13,O=C(NCC1CC1)c1cc2c(s1)CCN2C(=O)c1ccc(F)cc1,95.26
14,CNc1nc(C)c(C(=O)N2CCCCC2CCc2ccccc2)s1 (stereo not drawn),-0.1409
15,Cc1cnn(CC2CCCCN2C(=O)CN(C)C2CC2)c1 (stereo not drawn),4.023
16,O=C(c1ccc2c(c1)CCO2)N1CCN(c2ccc(Cl)cn2)CC1,6.232
17,CCNC(=O)N1CCC(OC)c2ccccc2N(CC(=O)NC)C(=O)C1 (stereo not drawn),67.66
18,c1cnnc(N2CCCC2CNCc2cc[nH]n2)c1 (stereo not drawn),6.061
19,c1cc(CCN2CCCC2CN2CCCC2)ccn1 (stereo not drawn),17.12
20,O=C(c1ccccn1)N1Cc2nccn2CC(COc2cccnc2)C1 (stereo not drawn),-5.974
21,CSCC(C)N(C)C(=O)CN1CCN(c2ccccn2)CC1 (stereo not drawn),-3.468
22,Cc1nn(C)cc1S(=O)(=O)N[C@@H]1CC[C@@H](n2ccnc2C)[C@@H]1O,99.22

row,SMILES,Percent Effect [%]
1,Cc1cnn(CC2CCCN2C(=O)c2nccnc2N)c1 (stereo not drawn),124
2,Cc1cc(C[S+]([O-])CC(=O)NCC(C)C)no1 (stereo not drawn),-9.622
3,CO[C@@H]1CCN(Cc2cccs2)[C@H]1Cc1ccncc1,4.278
4,COCc1nc(CNC2CCC3(CCNCC3)CC2)no1,-7.512
5,CCOCC1CN(Cc2ccoc2)Cc2nn(CC3CC3)cc21.O=C(O)C(F)(F)F (stereo not drawn),-8.348
6,COC(=O)COc1cccc(NS(=O)(=O)c2cc(C(=O)O)cs2)c1,15.7
7,O=C(O)c1nc(SCc2ccc(F)cc2)ncc1Br,202.4
8,Cc1nnc([C@@]23CCO[C@@H]2CCN(S(=O)(=O)c2ccccc2)C3)o1,90.56
9,CCCn1cnc2c1CN(C(=O)c1ccc(F)cc1)[C@H](C(=O)OC)C2,6.422
10,O=C(c1cccn1-c1ccc2c(c1)OCCO2)N1CCCC1,97.35
11,Cc1cc(C2CCCN2Cc2cc(-c3ccco3)on2)on1 (stereo not drawn),-89.63
12,O=C(NCCn1nc2ccccn2c1=O)c1cc(C2CC2)[nH]n1,7.505
13,Cc1nc(CN(C)C2CCN(CCc3cccs3)C2)no1 (stereo not drawn),100.8
14,COC(=O)N1CCCCC1C(=O)N1CCC(c2ccncc2)CC1 (stereo not drawn),-8.744
15,O=C(C[S+]([O-])Cc1cccc(Cl)c1)NC1CCCC1 (stereo not drawn),-4.291
16,O=C1NCCO[C@H]2CN(C(=O)Cc3cccs3)CC[C@@H]12,-57.9
17,Cc1noc(C)c1CN1CCCC1c1nc(-c2ccccc2)no1 (stereo not drawn),-6.071
18,Cc1ccc(N2CCCC(NC(=O)CCc3ccccn3)C2=O)cc1 (stereo not drawn),-0.6334
19,COc1ccc2c(c1)Cc1c-2nc(N)c(C#N)c1C1CCOC1 (stereo not drawn),55.98
20,CN(C)C(=O)CO[C@H]1COCCN(C2CCOCC2)C1,-5.811
21,O=C(O)c1ccc(S(=O)(=O)Nc2cccc(CC(F)(F)F)c2)c(F)c1,-7.999
22,O=C([C@@H]1CCS(=O)(=O)[C@@H]2CN(c3ncccn3)C[C@@H]21)N1CCOCC1,104.7

row,SMILES,Percent Effect [%]
1,O=c1[nH]c(-c2ccc(F)cc2)nc2c1CCNC2,-26.62
2,Cn1ccnc1CN1C[C@@H](CN2CCCC2)[C@@H](CO)C1,2.193
3,OCC1CCCCN1c1ccc(-c2nc(-c3ccccc3F)no2)cn1 (stereo not drawn),1.745
4,O=C(NCc1ccccn1)N1CC=C(c2ccccc2)CC1,32.63
5,Cc1ccccc1CCC1CCCN(Cc2c(C)[nH]c(=O)[nH]c2=O)C1 (stereo not drawn),11.3
6,CCNC(c1ccc(Br)cc1)c1cccnc1 (stereo not drawn),106.3
7,Cn1cc(N2CCCC(Nc3ccc4c(c3)CCCO4)C2=O)cn1 (stereo not drawn),3.281
8,CS(=O)(=O)CCCOc1cccc(-n2cccn2)c1,-22.07
9,Cc1cc(CCC(=O)N2CCCC2)nc(C2CCCN2)n1 (stereo not drawn),120.7
10,COCCN(C(=O)c1nc(-c2ccco2)sc1C)C1CC1,4.119
11,CCN(C)c1ccc(CNS(=O)(=O)C2CCOCC2)cc1F,3.098
12,Cc1ccc(NC(=O)c2ccc(N3CCCCC3)nn2)c(Cl)c1,-6.125
13,CCn1cc(S(=O)(=O)N2CCN(S(=O)(=O)c3ccc(Br)s3)CC2)cn1,99.05
14,Cc1nn(C)c(Cl)c1C1CCCN1C(=O)c1cc(Cl)c[nH]1 (stereo not drawn),15.12
15,CCOc1c(Cl)cccc1NCc1cc(C)on1,3.225
16,CNC(=O)[C@@]12CCO[C@@H]1CCN(S(=O)(=O)c1ccc(C)cc1)C2,8.759
17,COCCN1CCC(NCc2c(C(C)C)nn(C)c2N(C)C)CC1,-4.673
18,COc1ccc(C(=O)N2CCN(C(=O)CCCc3cn[nH]c3)CC2)cc1,-2.583
19,CCc1nnc(CN(C)c2nc(C(C)C)nc3c2cnn3C)o1,-14.59
20,CC1(C)CNC(=O)c2nc(CCN3CCCCC3CO)[nH]c2C1 (stereo not drawn),-22.93
21,Cc1ccc(Oc2ncccc2CNC2CCSCC2)cn1,-8.046
22,Cc1nnn2c1COC(CNCc1ccncc1)C2 (stereo not drawn),-6.146

row,SMILES,Percent Effect [%]
1,CCCn1ncc(C(=O)N2CCN([C@H]3CCCC[C@@H]3O)CC2)c1C,2.84
2,O=C(CCn1cncn1)N1C[C@H]2CC[C@@H]1CN(Cc1ccncc1)C2,5.769
3,CS(=O)(=O)N[C@@H]1CN(Cc2ccccc2)C[C@@H]2CCCO[C@@H]21,-3.887
4,Cc1noc([C@H]2C[C@H]3OCC[C@H]3N(S(=O)(=O)C3CC3)C2)n1,5.212
5,Cc1noc(C)c1CN1CCC2(COCc3cnc(N(C)C)nc32)C1.O=C(O)C(F)(F)F (stereo not drawn),-6.223
6,CC(C)c1nc(CN(C)C(=O)CNS(=O)(=O)c2cccs2)cs1,-16.12
7,Cc1cc(C)n(C(=O)Cn2nc(C)c(I)c2C)n1,66.77
8,CCCS(=O)(=O)CC(=O)Nc1ccsc1,-10.7
9,CCS(=O)(=O)N1CCc2c(cccc2NCc2ncc[nH]2)C1,-10.34
10,O=C(CO)N1CCN(S(=O)(=O)CCCF)CC1,-8.107
11,CN1CCN(C(=O)NC2CCCC2)Cc2cccnc21.O=C(O)C(F)(F)F,-7.276
12,COC[C@@H]1CCC[C@]12CN(S(=O)(=O)c1cn(C)cn1)CCO2,112.9
13,CC(C)c1nn(C)c(Cl)c1CNCC(=O)N1CCN(C)CC1.Cl,99.42
14,CN(C)CCN(Cc1ccc(Cl)cc1)C(=O)c1ccncc1,-4.798
15,CC(=O)N1CCN(C(=O)CCCc2nc(C(C)C)no2)CC1,-8.538
16,CNc1cncc(C2CCCN(S(C)(=O)=O)C2)n1 (stereo not drawn),-7.969
17,CCc1noc(CN(C)CCC(=O)Nc2ccc(Cl)cc2)n1,-6.397
18,O=C(Cn1cccnc1=O)NC(Cc1ccsc1)c1ccccn1 (stereo not drawn),-0.3817
19,COc1nccnc1N1CCN(Cc2ccc(F)cc2)C(=O)C1,-14.02
20,CCOc1cc(/C=C/c2ncc(C(=O)O)s2)ccc1O,7.127

# From ChEMBL document CHEMBL3988442, “University of Dundee, Small-Polar-MMV Screening Library” (2021)
